{"source": "paper PMC4336329", "about": "(PLoS ONE, 2015)", "note": "Hit rate of the full screen: of about 310,000 compounds, about 14,000 (4.5%) showed an effect of 50% or more. Effects have a minus sign here. Shown is part of a subset that was picked to be rich in strong results.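 Note: peak tail current of the secondary pulse compared with the same well before compound.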"}
{"biological_target": "human ether-à-go-go-related gene (hERG) potassium channel (human, UniProt Q12809)", "sequence (Q12809 whole entry, looked up)": "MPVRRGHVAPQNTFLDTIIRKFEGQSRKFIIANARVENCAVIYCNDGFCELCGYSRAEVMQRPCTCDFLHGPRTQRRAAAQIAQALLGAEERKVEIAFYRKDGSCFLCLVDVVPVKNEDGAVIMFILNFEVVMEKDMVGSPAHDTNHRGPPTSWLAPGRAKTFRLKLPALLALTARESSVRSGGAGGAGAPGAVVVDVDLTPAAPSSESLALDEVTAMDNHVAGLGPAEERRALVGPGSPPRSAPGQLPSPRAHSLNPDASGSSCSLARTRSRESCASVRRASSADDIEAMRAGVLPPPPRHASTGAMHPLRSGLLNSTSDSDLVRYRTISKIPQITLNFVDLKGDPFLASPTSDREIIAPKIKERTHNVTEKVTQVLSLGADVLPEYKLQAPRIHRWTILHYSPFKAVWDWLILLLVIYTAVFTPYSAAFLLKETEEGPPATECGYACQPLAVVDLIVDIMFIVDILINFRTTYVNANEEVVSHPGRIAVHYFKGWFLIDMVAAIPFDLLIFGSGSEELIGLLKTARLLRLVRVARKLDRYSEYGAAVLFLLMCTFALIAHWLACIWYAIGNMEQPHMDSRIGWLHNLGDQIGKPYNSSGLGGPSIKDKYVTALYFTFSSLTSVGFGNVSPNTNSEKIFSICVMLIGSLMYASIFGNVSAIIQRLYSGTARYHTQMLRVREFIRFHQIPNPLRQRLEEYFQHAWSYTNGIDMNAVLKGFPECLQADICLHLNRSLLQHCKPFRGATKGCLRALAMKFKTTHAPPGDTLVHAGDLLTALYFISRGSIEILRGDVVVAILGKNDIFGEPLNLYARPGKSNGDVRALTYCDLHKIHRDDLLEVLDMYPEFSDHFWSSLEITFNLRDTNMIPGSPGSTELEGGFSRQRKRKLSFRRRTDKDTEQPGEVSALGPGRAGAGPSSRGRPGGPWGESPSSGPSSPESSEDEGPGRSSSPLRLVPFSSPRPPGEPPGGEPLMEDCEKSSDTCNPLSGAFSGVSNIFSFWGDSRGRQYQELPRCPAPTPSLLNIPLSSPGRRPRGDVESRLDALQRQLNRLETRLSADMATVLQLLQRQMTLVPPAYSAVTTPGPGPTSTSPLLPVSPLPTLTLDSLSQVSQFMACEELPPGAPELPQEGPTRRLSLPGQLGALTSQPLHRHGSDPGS", "test": "primary screen, population patch clamp on CHO cells stably expressing hERG; higher = less effect of the substance", "units": {"hERG current change (%, negative = inhibition) at 10uM": "%"}}
{"smiles": "CC1CCCN(C(=O)C2CCC(CNc3c(N4CCCCC4)c(=O)c3=O)CC2)C1", "note": "(stereo not drawn)", "hERG current change (%, negative = inhibition) at 10uM": -8.22}
{"smiles": "CCN(CC)CCCN(Cc1cc2cc3c(cc2[nH]c1=O)OCCO3)C(=O)Nc1ccc(F)cc1", "hERG current change (%, negative = inhibition) at 10uM": -61.6}
{"smiles": "COc1ccccc1C(=O)C1CCCN(C(=O)C2CCCC2)C1", "note": "(stereo not drawn)", "hERG current change (%, negative = inhibition) at 10uM": -6.06}
{"smiles": "O=C(NCCNc1ccc([N+](=O)[O-])cc1)c1ccc(Cl)cc1", "hERG current change (%, negative = inhibition) at 10uM": -52.8}
{"smiles": "COC(=O)c1ccc(OC)c(-c2c(OC)cc(OC)cc2OC)c1", "hERG current change (%, negative = inhibition) at 10uM": -1.49}
{"smiles": "Cc1nc2c(-c3ccc(F)cc3)c(C)nn2c(C)c1CCC(=O)NC(C)CCc1ccco1", "note": "(stereo not drawn)", "hERG current change (%, negative = inhibition) at 10uM": -68.8}
{"smiles": "CSc1ccc(S(=O)(=O)NCc2ccccc2)cc1", "hERG current change (%, negative = inhibition) at 10uM": 13.1}
{"smiles": "Nn1c(SCc2cccc(F)c2)nnc1-c1ccncc1", "hERG current change (%, negative = inhibition) at 10uM": -4.03}
{"smiles": "COc1cc(OC)c(C2=NOC(C(=O)O)C2)cc1Cl", "note": "(stereo not drawn)", "hERG current change (%, negative = inhibition) at 10uM": 5.14}
{"smiles": "Cc1cc(C(=O)N/N=C/C=C/c2cccc([N+](=O)[O-])c2)n[nH]1", "hERG current change (%, negative = inhibition) at 10uM": -3.28}
{"smiles": "COc1ccc(COC(=O)C2CCN(S(=O)(=O)c3ccc(Cl)cc3)CC2)cc1", "hERG current change (%, negative = inhibition) at 10uM": 30}
{"smiles": "CCn1c(=O)c(C(=O)NNC(=O)c2cccc(Cl)c2)c(O)c2ccccc21", "hERG current change (%, negative = inhibition) at 10uM": 32.4}
{"smiles": "O=C(NCCc1ccccc1F)C1CC(=O)N(c2ccccc2)C1", "note": "(stereo not drawn)", "hERG current change (%, negative = inhibition) at 10uM": 1.17}
{"smiles": "CC(=O)Nc1ccc(OC(=O)Oc2ccc(NC(C)=O)cc2)cc1", "hERG current change (%, negative = inhibition) at 10uM": 0.315}
{"smiles": "O=C(CN1CCN(Cc2ccccc2)CC1)Nc1ccc(Cl)cc1", "hERG current change (%, negative = inhibition) at 10uM": -68.4}
{"smiles": "O=C1c2ccccc2C(Nc2ccc3c(c2)OCCO3)N1Cc1ccccc1", "note": "(stereo not drawn)", "hERG current change (%, negative = inhibition) at 10uM": -18.2}
{"smiles": "Cc1cc(C(=O)CN2CCC(C)CC2)c(C)n1-c1ccccc1F", "hERG current change (%, negative = inhibition) at 10uM": -5.74}
{"smiles": "Cc1onc(-c2c(F)cccc2Cl)c1C(=O)OCC(=O)NCc1ccco1", "hERG current change (%, negative = inhibition) at 10uM": 5.77}
{"smiles": "CCN(CC)CCCNC(=O)CC1Oc2ccc(C)cc2NC1=O", "note": "(stereo not drawn)", "hERG current change (%, negative = inhibition) at 10uM": 0.515}
{"smiles": "COc1ccc(C)cc1Nc1n[n+](-c2ccccc2)c(-c2ccc(N(C)C)cc2)s1.[Cl-]", "hERG current change (%, negative = inhibition) at 10uM": -49.3}
{"smiles": "CCCn1c(O)c(N=NC(=O)c2cccnc2)c2cc(Br)ccc21", "hERG current change (%, negative = inhibition) at 10uM": -3.7}
{"smiles": "Cc1ccc(S(=O)(=O)[N-]c2nc3ccccc3nc2-n2cc[n+](Cc3ccccc3)c2)cc1", "hERG current change (%, negative = inhibition) at 10uM": 11}
{"smiles": "O=C(Nc1ccccc1N1CCCCC1)c1cccc([N+](=O)[O-])c1", "hERG current change (%, negative = inhibition) at 10uM": 9.03}
{"smiles": "CSCC[C@H](NC(=O)N1CCn2c1nc1ccccc12)C(=O)NCc1ccc(C)cc1", "hERG current change (%, negative = inhibition) at 10uM": -13.3}
{"smiles": "CN(CC#CC(O)(c1ccccc1)c1ccccc1)C(C)(C)C", "hERG current change (%, negative = inhibition) at 10uM": -69}
{"smiles": "NC(N)=NC(=O)c1nc(Cl)c(N)nc1N", "hERG current change (%, negative = inhibition) at 10uM": -3.88}
{"smiles": "CCN(CC)C(=O)C1CCC(C)(C(=O)O)C1(C)C", "note": "(stereo not drawn)", "hERG current change (%, negative = inhibition) at 10uM": 3.91}
{"smiles": "O=C(Nc1ccc(NC(=O)c2cccs2)cc1)c1ccc2c(c1)OCCO2", "hERG current change (%, negative = inhibition) at 10uM": 15.6}
{"smiles": "Cc1ccc(CNC(=O)C2CCN(c3nnc(N4CCCC4=O)s3)CC2)cc1", "hERG current change (%, negative = inhibition) at 10uM": 14.4}
{"smiles": "Cc1ccc(S(=O)(=O)N2CCOCC2)cc1NC(=O)C1=NN(c2ccccc2)C(=O)CC1", "hERG current change (%, negative = inhibition) at 10uM": -18}
{"smiles": "Cc1sc2ncnc(NCCCO)c2c1C", "hERG current change (%, negative = inhibition) at 10uM": 5.08}
{"smiles": "CN(C(=O)/C=C/c1ccccc1)C1CCCCC1", "hERG current change (%, negative = inhibition) at 10uM": 1.32}
{"smiles": "CCCCN1C2=NC(c3ccccc3)CN2c2ccccc21.Cl", "note": "(stereo not drawn)", "hERG current change (%, negative = inhibition) at 10uM": -69}
{"smiles": "O=C(c1ccc(F)cc1)N1CCN(C2=NS(=O)(=O)c3ccccc32)CC1", "hERG current change (%, negative = inhibition) at 10uM": -15.8}
{"smiles": "COc1cc(C2c3[nH]c4ccccc4c3CCN2Cc2cn(C)nc2C)ccc1F", "note": "(stereo not drawn)", "hERG current change (%, negative = inhibition) at 10uM": 1.02}
{"smiles": "CCCOc1ccc(C(C)=O)cc1CSc1nc(O)cc(=O)[nH]1", "hERG current change (%, negative = inhibition) at 10uM": 14.4}
{"smiles": "Cc1ccc(Cl)cc1NC(=O)c1cc(NC(=O)C2CCCCC2C(=O)O)ccc1N1CCOCC1", "note": "(stereo not drawn)", "hERG current change (%, negative = inhibition) at 10uM": -6.57}
{"smiles": "COc1ccc(CCNC(=O)C(=O)NCC2OCCN2S(=O)(=O)c2ccc(Br)cc2)cc1", "note": "(stereo not drawn)", "hERG current change (%, negative = inhibition) at 10uM": -7.02}
{"smiles": "Cn1cnnc1SCC(=O)Nc1ccccc1Sc1ccccc1", "hERG current change (%, negative = inhibition) at 10uM": -16.7}
{"smiles": "C/C(=N\\NC(=O)Cn1nc(C)c([N+](=O)[O-])c1C)c1ccco1", "hERG current change (%, negative = inhibition) at 10uM": 26}
{"smiles": "COc1ccc(-c2csc(NC(=O)C3CCN(C(=O)c4ccc(F)cc4)CC3)n2)cc1OC", "hERG current change (%, negative = inhibition) at 10uM": -13.8}
{"smiles": "CCn1nnc(-c2ccccc2NC(=O)c2ccc(-n3cnnn3)cc2)n1", "hERG current change (%, negative = inhibition) at 10uM": -21.9}
{"smiles": "O=C(c1ccccc1F)N1CCN(c2ccc([N+](=O)[O-])c3ncccc23)CC1", "hERG current change (%, negative = inhibition) at 10uM": -68.1}
{"smiles": "Cn1cc(CCNCc2cn[nH]c2-c2ccc(-c3ccccc3)cc2)cn1", "hERG current change (%, negative = inhibition) at 10uM": -64.8}
{"smiles": "CCOc1ccccc1NC(=O)CN1CCC(NC(=O)c2ccccc2C)CC1", "hERG current change (%, negative = inhibition) at 10uM": -59.4}
{"smiles": "O=C(N/C(=C\\c1ccccc1)C(=O)N1CCOCC1)c1ccccc1Cl", "hERG current change (%, negative = inhibition) at 10uM": 0.479}
{"smiles": "CN1CCN(C(=O)/C(=C/c2ccccc2F)NC(=O)c2ccccc2)CC1", "hERG current change (%, negative = inhibition) at 10uM": -29.2}
{"smiles": "CCO[C@H]1OC(C(=O)NCc2ccccc2)=C[C@@H](c2cn(C(C)=O)c3ccccc23)[C@@H]1CCCO", "hERG current change (%, negative = inhibition) at 10uM": -64.3}
{"smiles": "COc1ccc(S(=O)(=O)NCCSCc2ccccc2C)cc1Br", "hERG current change (%, negative = inhibition) at 10uM": -1.29}
{"smiles": "CCO[C@@H]1OC(C(=O)N2CCN(Cc3ccccc3)CC2)=C[C@H](c2cn(C(C)=O)c3ccccc23)[C@H]1CCCO", "hERG current change (%, negative = inhibition) at 10uM": -37.9}
{"smiles": "O=C(CN1C(=O)COc2ccccc21)NCCCN1CCN(c2ccccc2F)CC1", "hERG current change (%, negative = inhibition) at 10uM": -10.7}
{"smiles": "CC(C)Cn1c(N2CCN(C(=O)c3cccs3)CC2)nc2ccccc21", "hERG current change (%, negative = inhibition) at 10uM": -73.6}
{"smiles": "CCc1cc2c(SCC(=O)NC3CCS(=O)(=O)C3)ncnc2s1", "note": "(stereo not drawn)", "hERG current change (%, negative = inhibition) at 10uM": -1.87}
{"smiles": "CCOC(=O)N1CCN(C(=O)/C(=C/c2ccc(F)cc2)NC(=O)c2ccccc2)CC1", "hERG current change (%, negative = inhibition) at 10uM": -48.5}
{"smiles": "COc1ccc(NC2c3ccccc3C(=O)N2Cc2ccc3c(c2)OCO3)cc1", "note": "(stereo not drawn)", "hERG current change (%, negative = inhibition) at 10uM": -17.7}
{"smiles": "CC(=O)c1ccc(N2C(=O)C3C4C=CC(CC4)C3C2=O)cc1", "note": "(stereo not drawn)", "hERG current change (%, negative = inhibition) at 10uM": 13.6}
{"smiles": "CC(=O)NCCC(Cc1ccccc1)c1ccco1", "note": "(stereo not drawn)", "hERG current change (%, negative = inhibition) at 10uM": 5.91}
{"smiles": "CN(Cc1nc(Cc2cccc(C(F)(F)F)c2)no1)C1CC(C)(C)NC(C)(C)C1", "hERG current change (%, negative = inhibition) at 10uM": -12.3}
{"smiles": "CCOC(=O)CNC(=S)N(CCCN1CCCCC1)Cc1cccs1", "hERG current change (%, negative = inhibition) at 10uM": -62.6}
{"smiles": "O=c1c2[nH]c3cccc(Cl)c3c2ncn1CC1CCCO1", "note": "(stereo not drawn)", "hERG current change (%, negative = inhibition) at 10uM": -9.51}
{"smiles": "Cc1cc(=O)oc2cc(OCC(=O)N3C[C@H]4C[C@@H](C3)c3cccc(=O)n3C4)ccc12", "hERG current change (%, negative = inhibition) at 10uM": 1.52}
{"smiles": "Nc1nc(Cl)nc2ccc(Br)cc12", "hERG current change (%, negative = inhibition) at 10uM": 7.87}
{"smiles": "CN(C)S(=O)(=O)N1CCN(C(=O)c2cccs2)CC1", "hERG current change (%, negative = inhibition) at 10uM": 7.17}
{"smiles": "O=C(CCCn1ncn2c(cc3occc32)c1=O)N1CCc2ccccc2C1", "hERG current change (%, negative = inhibition) at 10uM": -63}
{"smiles": "N#Cc1c2c(nc(N)c1-c1ccccc1)CCCCC2", "hERG current change (%, negative = inhibition) at 10uM": 7.02}
{"smiles": "Cc1cc(=O)n2c3ccccc3n(CC(O)CN3CCN(Cc4ccccc4)CC3)c2c1C#N", "note": "(stereo not drawn)", "hERG current change (%, negative = inhibition) at 10uM": -62.8}
